Results with a measured potency or affinity are listed apart. Values without a mark were called inactive.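 Rule for the calls: active = signal falls, with fitted half-maximal concentration at most twice the top valid dose tested; inconclusive = flat curve with partial signal loss, or poor curve fit; inactive = the rest, including signal rising instead.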
Target: DNA repair and recombination protein RAD54-like (Homo sapiens) (UniProt Q92698)
Assay: inhibitors of human RAD54 branch migration, confirmation, biochemical, fluorescence, cherry-picked samples, dose series (AID 651657)
Conditions: FAM/BHQ fluorescence, 60 min; series mostly up to 50 µM; activity change, negative = inhibition: at the top concentration

DNA repair and recombination protein RAD54-like (Homo sapiens), sequence (Q92698 whole entry, looked up): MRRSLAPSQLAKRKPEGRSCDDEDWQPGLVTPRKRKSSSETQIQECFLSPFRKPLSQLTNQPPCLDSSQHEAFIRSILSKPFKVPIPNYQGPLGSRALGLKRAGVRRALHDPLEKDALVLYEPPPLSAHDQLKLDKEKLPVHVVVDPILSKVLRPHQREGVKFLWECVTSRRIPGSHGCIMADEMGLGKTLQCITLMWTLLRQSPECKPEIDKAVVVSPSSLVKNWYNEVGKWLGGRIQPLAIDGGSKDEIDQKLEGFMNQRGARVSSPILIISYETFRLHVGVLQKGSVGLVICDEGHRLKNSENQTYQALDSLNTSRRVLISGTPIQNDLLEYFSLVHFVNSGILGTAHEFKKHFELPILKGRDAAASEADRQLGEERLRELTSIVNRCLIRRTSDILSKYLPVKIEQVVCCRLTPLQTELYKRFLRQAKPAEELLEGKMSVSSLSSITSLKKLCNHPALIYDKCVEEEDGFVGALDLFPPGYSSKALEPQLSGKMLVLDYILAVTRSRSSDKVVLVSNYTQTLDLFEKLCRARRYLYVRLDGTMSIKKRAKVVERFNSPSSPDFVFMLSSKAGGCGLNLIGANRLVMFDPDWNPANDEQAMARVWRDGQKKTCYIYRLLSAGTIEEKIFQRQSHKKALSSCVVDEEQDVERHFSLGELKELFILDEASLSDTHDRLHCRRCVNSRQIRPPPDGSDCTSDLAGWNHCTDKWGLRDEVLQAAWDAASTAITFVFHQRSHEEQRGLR

Row | SMILES | activity change, negative = inhibition [%]
1 | O=C(CS(=O)(=O)c1ccccc1)Nc1ccc(Br)cn1 | 3.03
2 | CCN1CCN(c2cc(C)c3cc(NC(=S)N4CC(C)CC(C)C4)ccc3n2)CC1 (stereo not drawn) | -0.101
3 | CCC(=O)N(Cc1cc2cc(OC)ccc2[nH]c1=O)c1cc(C)ccc1C | 0.681
4 | COc1ccccc1C(=O)C(O)c1ccccc1OC (stereo not drawn) | 6.98
5 | CCN1CCN(c2cc(C)c3cc(NC(=S)N4CCC5(CC4)OCCO5)ccc3n2)CC1 | -7.13
6 | Cc1nc2oc3c(=O)[nH]cnc3c2c2c1COC(C)(C)C2 | -17.4
7 | Cc1c(Cl)ccc(S(=O)(=O)NCCCn2ccnc2)c1Cl | 3.66
8 | Cc1ccc(S(=O)(=O)N2CCOCC2)c(C)c1NS(C)(=O)=O | -2.78
9 | Cc1cccc(Cn2c(Sc3nc(C)cs3)nc3c2c(=O)[nH]c(=O)n3C)c1 | 1.49
10 | O=S(=O)(c1ccc(-c2nnc(SCc3ccccc3)o2)cc1)N1CCCC1 | 1.42
11 | O=C1C(c2ccc(F)cc2)N(C2CCCCC2)C(=O)CN1C1CCCC1 (stereo not drawn) | -0.016
12 | Cc1ccnc(SCC(=O)Nc2sc3c(c2C#N)CCC(C(C)(C)C)C3)n1 (stereo not drawn) | 6.25
13 | Cn1nc(-c2ccccc2)cc1NS(=O)(=O)c1ccc(C#N)cc1 | 0.704
14 | COCCCNCCC(CCC(C)C)c1ccc2c(c1)OCO2 (stereo not drawn) | 7.05
15 | Cc1ccc(C)c(N2CCN(C(=S)Nc3ccc4nc(N5CCN(C)CC5)cc(C)c4c3)CC2)c1 | -6.04
16 | COC(=O)C1=C(C)Nc2nc3ccccc3n2C1c1ccccc1F (stereo not drawn) | 7.88
17 | O=C(NN1CCOCC1)c1cc(-c2ccc(Cl)c(Cl)c2)nc2ccccc12 | 1.1
18 | CN(C)CCCN(C(=O)CCOc1ccccc1)c1nc2ccc(F)cc2s1 | 5.8
19 | NCCN1CCN(CCN)CC1 | 1.51
20 | CCOC(=O)C1C(=O)NC(N2CCN(c3ccccc3)CC2)=NC1c1ccco1 (stereo not drawn) | 0.305
21 | O=c1cc(CSc2n[nH]c(=O)n2C2CC2)c2ccc(O)cc2o1 | -3.13
22 | COc1ccccc1CNC(=O)c1cccs1 | 6.77
23 | O=C(Nc1nnc(COc2ccc(F)cc2)s1)c1ccco1 | 7.04
